ROC1-CUL1 inh: inhibitors of human ROC1-CUL1 ubiquitin ligase activity; actives 0.6% (n = 140,000); inhibition, % at 10 µM; E3 ubiquitin-protein ligase RBX1 (Homo sapiens) + Cullin-1 (Homo sapiens), P62877+Q13616; in vitro K48 di-Ub FRET, acceptor:donor ratio, 45 min; in the data active = inhibition above about 25%
Target sequence (P62877 whole entry, looked up): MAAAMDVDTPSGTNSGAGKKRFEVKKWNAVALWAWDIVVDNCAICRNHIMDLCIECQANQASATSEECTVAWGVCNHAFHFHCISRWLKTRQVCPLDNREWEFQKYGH
Target sequence (Q13616 whole entry, looked up): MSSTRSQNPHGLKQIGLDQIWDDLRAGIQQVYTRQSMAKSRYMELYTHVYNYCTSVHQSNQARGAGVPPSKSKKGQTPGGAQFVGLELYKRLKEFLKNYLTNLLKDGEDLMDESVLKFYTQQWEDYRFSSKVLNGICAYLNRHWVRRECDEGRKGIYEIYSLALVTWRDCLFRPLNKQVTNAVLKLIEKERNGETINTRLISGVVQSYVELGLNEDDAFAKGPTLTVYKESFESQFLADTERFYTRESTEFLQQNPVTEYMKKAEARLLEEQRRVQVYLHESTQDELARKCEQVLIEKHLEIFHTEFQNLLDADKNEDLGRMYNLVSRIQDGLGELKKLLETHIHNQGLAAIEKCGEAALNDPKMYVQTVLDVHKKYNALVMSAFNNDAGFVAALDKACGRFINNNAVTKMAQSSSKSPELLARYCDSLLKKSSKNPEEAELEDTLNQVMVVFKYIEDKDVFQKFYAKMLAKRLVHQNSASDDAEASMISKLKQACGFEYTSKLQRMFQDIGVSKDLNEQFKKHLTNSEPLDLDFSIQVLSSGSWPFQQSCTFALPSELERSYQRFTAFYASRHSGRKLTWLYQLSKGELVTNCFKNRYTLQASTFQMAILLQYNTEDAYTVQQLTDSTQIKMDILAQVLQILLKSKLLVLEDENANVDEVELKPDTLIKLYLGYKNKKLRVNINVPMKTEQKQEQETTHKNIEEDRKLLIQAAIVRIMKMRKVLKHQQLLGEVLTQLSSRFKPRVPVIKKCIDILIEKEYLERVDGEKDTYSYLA
A number is an active result. The sample as a whole holds a higher share of hits than the screen did.

Screening Nc1c(C=C2C=Nc3ccccc32)c(=O)nc2sc(C(F)(F)F)nn12 returned ROC1-CUL1 inh inactive.
Screening COC(=O)CCCC(=O)NC1CCCN(C2CCCCCC2)C1 (stereo unspecified) returned ROC1-CUL1 inh inactive.
`C#CCOc1ccc(/C=C2\C(=O)N(c3ccc(S(N)(=O)=O)cc3)N=C2C(F)(F)F)cc1OCC` gave ROC1-CUL1 inh inactive.
For CC(C(=O)O)N1C(=O)/C(=C/c2ccc3c(c2)OCO3)SC1=S (stereo unspecified) the results were ROC1-CUL1 inh inactive.
Cc1ccc(-c2ccc(C3c4c(n[nH]c4C)OC(=N)C3C#N)o2)cc1 (stereo unspecified) was read as ROC1-CUL1 inh inactive.
CC(C)(C)C1(C)OC(=O)C(=Cc2ccc3c(c2)OCO3)C(=O)O1 (stereo unspecified) was read as ROC1-CUL1 inh inactive.
`COc1cccc(C2c3c(oc4ccccc4c3=O)C(=O)N2c2nccs2)c1` (stereo unspecified) gave ROC1-CUL1 inh inactive.
For C/C(Cl)=C/CSc1nc2c(c(=O)[nH]c(=O)n2C)n1CCc1ccccc1 the results were ROC1-CUL1 inh inactive.
`COc1ccc(OC)c(CN2CCc3c(cnc(C)c3CNC(=O)c3ccccc3SC)C2)c1` gave ROC1-CUL1 inh inactive.
c1cc2c(s1)COCc1sccc1-2 was read as ROC1-CUL1 inh 45.3.
CC(C)(C)c1ccc(Cn2cnc([N+](=O)[O-])n2)cc1 was read as ROC1-CUL1 inh inactive.
COCCNC(=O)Cc1c2c(n(Cc3ccccc3F)c1C)CCCC2=O was read as ROC1-CUL1 inh inactive.
For C/C(=N/N1CCN(C2c3ccccc3-c3ccccc32)CC1)c1ccc(Cl)cc1 the results were ROC1-CUL1 inh inactive.
For CC(O)c1cccc(NC2(c3ccccc3)C(=O)c3ccccc3C2=O)c1 (stereo unspecified) the results were ROC1-CUL1 inh inactive.
Screening CC(Sc1nc(-c2ccccc2)c(-c2ccccc2)[nH]1)C(=O)O (stereo unspecified) returned ROC1-CUL1 inh inactive.
For Oc1ccc(-c2cnc3ccccc3n2)cc1 the results were ROC1-CUL1 inh inactive.
For Cc1nc(C#N)cn1-c1ccccc1 the results were ROC1-CUL1 inh inactive.
`O=[N+]([O-])c1cccc(CNc2ccc(Br)cc2)c1` gave ROC1-CUL1 inh inactive.
`Cc1ccccc1N1C(=O)C(=Cc2ccc(N(C)C)cc2)C(=O)N(c2ccccc2C)C1=O` gave ROC1-CUL1 inh inactive.
CC(=O)c1sc(N2C(=O)C(=O)C(C(=O)c3cc4ccccc4o3)C2c2ccc(F)cc2)nc1C (stereo unspecified) was read as ROC1-CUL1 inh inactive.
N#CC1C(=N)Oc2cc(O)c(C=Nc3cc(C(F)(F)F)ccc3Cl)cc2C1c1ccco1 (stereo unspecified) was read as ROC1-CUL1 inh 85.2.
Screening CN(C)c1ccc(/C=C/C2=NC(=O)NC(=O)C2)cc1 returned ROC1-CUL1 inh inactive.
For CCN(CC)CN1C(=O)S/C(=C/c2ccc(N(CC)CC)cc2)C1=O the results were ROC1-CUL1 inh inactive.
For C(/C=C/c1cccc2ccccc12)=C\c1ccccc1 the results were ROC1-CUL1 inh inactive.
Screening COc1cc(/C=C2\C(=O)NN(c3ccc(C)cc3)C2=O)cc([N+](=O)[O-])c1O returned ROC1-CUL1 inh inactive.
Screening COc1ccc(OCc2nnc(SCC(=O)Nc3c(C)cc(C)cc3C)n2C)cc1 returned ROC1-CUL1 inh inactive.
COc1cc(CN2CCCC2)ccc1OCC(O)CN1CCCCCCC1 (stereo unspecified) was read as ROC1-CUL1 inh inactive.
`CCOc1ccccc1CNc1ccc(O)cc1` gave ROC1-CUL1 inh 46.
For CCCCC(=O)N1c2ccc(NC(=O)C(F)(F)F)cc2C(C)(c2ccccc2)CC1(C)C (stereo unspecified) the results were ROC1-CUL1 inh inactive.
COc1ccc(CNC(=O)N=C2CN(CC(C)C)C(=O)c3ccccc32)c(OC)c1 was read as ROC1-CUL1 inh 28.1.
For Cn1c2ccccc2c2nsnc21 the results were ROC1-CUL1 inh inactive.
CC1=NN(c2ccc(C(=O)O)cc2)C(=O)/C1=C/c1cc(Br)ccc1OCc1ccccc1 was read as ROC1-CUL1 inh inactive.
For CCOc1c(Br)cc(/C=C2/C(=O)N(c3cccc(C(=O)O)c3)N=C2C)cc1OC the results were ROC1-CUL1 inh 91.
For O=C(O)c1ccc2c(c1)C1C=CCC1C(c1cccc3ccccc13)N2 (stereo unspecified) the results were ROC1-CUL1 inh 95.
For Cc1ccccc1-n1ncc(SCc2ccccc2)c(Cl)c1=O the results were ROC1-CUL1 inh inactive.
For Cc1ccccc1Cn1nc(C)c(NC(=O)c2cncc(C(=O)Nc3c(C)nn(Cc4ccccc4C)c3C)c2)c1C the results were ROC1-CUL1 inh inactive.
C=CCC(=O)N1CCCC(C(=O)c2cc(C)c(OC)c(C)c2)C1 (stereo unspecified) was read as ROC1-CUL1 inh inactive.
`COc1ccc(OC)c2c1C(=O)c1ccccc1-2` gave ROC1-CUL1 inh inactive.
For CC(=O)Nc1ccc(N2N=C(C)/C(=C/c3ccccc3)C2=O)cc1 the results were ROC1-CUL1 inh 41.
Screening CCOc1cc(C2C(C(=O)c3cc4ccccc4o3)C(=O)C(=O)N2c2nnc(SCc3cccc4ccccc34)s2)ccc1O (stereo unspecified) returned ROC1-CUL1 inh inactive.
For CCN=C1CC=CC=C(C(=O)/C=C/c2ccc(Br)cc2)C1=O the results were ROC1-CUL1 inh 85.7.
Screening COc1ccc(C(=O)c2coc3c2cc(O)c2ccccc23)cc1 returned ROC1-CUL1 inh inactive.
Screening Cc1ccccc1NC(=O)c1c(C)nc(SCC(=O)c2ccc(O)c(O)c2)c(C#N)c1-c1cccnc1 returned ROC1-CUL1 inh 27.9.
`COC(=O)CN1C(=O)S/C(=C/c2ccc(-c3cccc(C(=O)O)c3C)o2)C1=O` gave ROC1-CUL1 inh inactive.
Screening COc1ccccc1NC(=O)Nc1ccnn1C1CCN(C(=O)CCC2(C)CC2)CC1 returned ROC1-CUL1 inh inactive.
Screening CC(C)c1ccc2c(c1)[C@@H]1C=CC[C@@H]1[C@H](c1ccc(S(=O)(=O)N3CCOCC3)cc1)N2 returned ROC1-CUL1 inh 31.
For CCC(Nc1cccc2ccccc12)C(=O)N/N=C/c1cc(OC)ccc1O (stereo unspecified) the results were ROC1-CUL1 inh inactive.
CCc1ccc(C(=O)N2CCN(c3ccccc3F)CC2)s1 was read as ROC1-CUL1 inh inactive.
For O=C(c1ccc2ccccc2n1)N1CCC(Cn2cc(CO)nn2)CC1 the results were ROC1-CUL1 inh inactive.
Screening Cc1ccccc1C(=O)N1CCN(c2ccc(NC(=O)c3ccccc3Br)cc2)CC1 returned ROC1-CUL1 inh inactive.
Screening O=C(NC1CC1)C1CCCN(C2CCN(C/C=C/c3ccco3)CC2)C1 (stereo unspecified) returned ROC1-CUL1 inh inactive.
For CCN(CC)c1ccc(/C=C2\N=C(c3ccccc3)OC2=O)cc1 the results were ROC1-CUL1 inh 31.7.
`C=CCN1C(=O)NC(=O)/C(=C/c2cc(I)cc(I)c2OC)C1=O` gave ROC1-CUL1 inh inactive.
CC(C)c1ccc(/C=C/c2nc(N)[nH]c(=O)c2[N+](=O)[O-])cc1 was read as ROC1-CUL1 inh inactive.
`COCCN1C(=O)NC(Cc2ccc(F)cc2)(C2CCN(C(=O)CCC(C)C)CC2)C1=O` (stereo unspecified) gave ROC1-CUL1 inh inactive.
Screening CCOc1ccc2nc3cc(NC(=O)c4ccco4)ccc3c(N)c2c1 returned ROC1-CUL1 inh 97.
